Screen size: about 16,000 compounds; about 4,000 (25%) were called active. Inconclusive results (about 26%) are left out. Calls follow the shape of the dose curve; as a rule, active = well fitted curve in the direction sought with a large enough effect; inconclusive = small, poorly fitted or top-dose-only effect, or effect the other way; inactive = no such curve, though single readings can be large or run the other way. The list is a sample of the results.
% is scaled to controls: 0 for no effect and ±100 for the full control effect.

Chain of Cytochrome P450 2C9 (Homo sapiens) (P11712 whole entry, looked up): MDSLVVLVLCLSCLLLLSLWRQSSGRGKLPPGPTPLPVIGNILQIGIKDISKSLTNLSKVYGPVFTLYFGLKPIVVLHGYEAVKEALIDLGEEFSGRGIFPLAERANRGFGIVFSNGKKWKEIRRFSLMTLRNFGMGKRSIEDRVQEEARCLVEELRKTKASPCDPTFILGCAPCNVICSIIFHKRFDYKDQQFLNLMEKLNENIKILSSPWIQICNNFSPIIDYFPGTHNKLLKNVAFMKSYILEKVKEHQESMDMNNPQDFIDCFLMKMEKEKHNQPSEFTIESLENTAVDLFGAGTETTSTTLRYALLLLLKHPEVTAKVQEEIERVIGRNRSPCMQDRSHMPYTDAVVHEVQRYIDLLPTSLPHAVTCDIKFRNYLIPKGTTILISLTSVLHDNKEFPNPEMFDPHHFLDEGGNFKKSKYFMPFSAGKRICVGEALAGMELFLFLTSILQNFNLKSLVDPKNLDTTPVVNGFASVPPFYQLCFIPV

This assay concerns the target Cytochrome P450 2C9 (Homo sapiens) (UniProt P11712). As to the kind of experiment: Cytochrome panel assay with activity outcomes. The following applies: recombinant CYP, pro-luciferin dealkylation, luminescence, p450-cyp2c9; series mostly up to 57.1 µM.
On to `CC1(C)O[C@@H]2O[C@H]([C@H](O)CO/N=C3/[C@H]4O[C@@H]4[C@@H](O)[C@H]4[C@H]3CCn3c(=O)n(-c5ccccc5)c(=O)n34)[C@@H](O)[C@@H]2O1`, for which the activity, negative = inhibition is 15.4% [at 11.4 µM] (inactive).

As to `C=C(Br)CN(C)CC(=C)Br`, the activity, negative = inhibition was 2.22% [at 11.4 µM] (inactive).

The term AC50 denotes the concentration at which the activity in the assay is half-maximal. With `CCOc1ccc(C(=O)Nc2cccc(-c3cc4ccccc4oc3=O)c2)cc1[N+](=O)[O-]`, the concentration at half-maximal activity (AC50) is 1.41 µM (active).

`CCOc1ccc(CC(=O)C2C(=O)CCCC2=O)cc1OCC`: the AC50 is 7.08 µM (active).

With `CCCc1c(OCCCOc2ccc(OCC(=O)O)cc2)ccc(CC=O)c1O`, the AC50 result is “inactive”.

In the case of `c1ccc(Nc2ncncc2-c2ccc3c(c2)OCO3)cc1`, the activity, negative = inhibition was -20.1% [at 2.29 µM] (inactive).

On to `COCCNc1ncnc2ccc(-c3cccc(NS(C)(=O)=O)c3)cc12`, for which the activity, negative = inhibition was 16.7% [at 2.29 µM] (inactive).

With `O=c1cc(-c2ccccc2)[nH]c2nc(Cl)ccc12`, the AC50 result was “inactive”.

With `CCOC(=O)CSc1n[nH]c(NC(=O)c2ccccc2)n1`, the AC50 result was “inactive”.

As to `Cc1noc(C)c1-c1nc(NCCN2CCOCC2)c2ccccc2n1`, the activity, negative = inhibition is 1.01% [at 2.29 µM] (inactive).

Consider `O=C1NCC2=C1C(c1ccc(Br)cc1)Nc1ccccc1N2` (configuration not stated), for which the AC50 is 8.91 µM (active).

In the case of `O=C(O)Cc1cccnc1`, the activity, negative = inhibition is 12.8% [at 11.4 µM] (inactive).

With `O=C(Cc1ccccc1)N/N=C/c1ccccc1OCc1ccc(Cl)cc1`, the concentration at half-maximal activity (AC50) is 7.94 µM (active).

Consider `CC(=O)N1CCC[C@@]2(CCN(Cc3nccs3)C2)C1`, for which the AC50 result is “inactive”.

Regarding `Cc1[nH]n(C(C)(C)C)c(=O)c1Sc1ccc(Cl)cc1`, the AC50 was 12.6 µM (active).

Consider `O=c1[nH]n(-c2cccc(Cl)c2)c2ncccc12`, for which the AC50 entry was “inactive”.

With `Clc1ccc(/C=N/Nc2nnc(-c3ncc[nH]3)c3ccccc23)cc1`, the concentration at half-maximal activity (AC50) is 5.01 µM (active).

As to `N#CC(C#N)=C(N)/C(C#N)=C/c1ccc(O)cc1`, the AC50 entry was “inactive”.

`Cc1ccc(Cn2ccc(NC(=O)c3cc4nc(-c5ccco5)cc(C(F)(F)F)n4n3)n2)cc1`: the AC50 entry is “inactive”.

`CN1CCN(c2ncc3nc(-c4cc(F)cc(F)c4)c(=O)n(CCc4ccccc4)c3n2)CC1`: the AC50 result was “inactive”.

Regarding `O=S(Cc1ccc(Br)cc1)Cc1nnc(SCc2ccc(Cl)cc2)n1-c1ccccc1` (configuration not stated), the concentration at half-maximal activity (AC50) was 10 µM (active).

For `Nc1nc(Br)c2ccccc2c1-c1ccc(F)cc1`, the AC50 entry is “inactive”.

In the case of `C=CCc1cccc(C2Nc3ccccc3C(=O)N2O)c1O` (configuration not stated), the AC50 is 5.01 µM (active).

As to `CN(Cc1ccco1)c1ncnc2ccc(-c3ccoc3)cc12`, the activity, negative = inhibition is -10.5% [at 2.29 µM] (inactive).

Regarding `CS(=O)(=O)N1CCC2(CC1)CN(C(c1ccccc1)c1ccccc1)C2`, the AC50 result is “inactive”.

Take `CCNc1ncc2nc(-c3cccc(C#N)c3)c(=O)n(C)c2n1`: the AC50 result was “inactive”.

Regarding `CN(C)CCCO[C@H]1[C@H]([C@H](O)CO)O[C@H]2OC(C)(C)O[C@@H]21`, the AC50 entry was “inactive”.

Consider `O=C(O)[C@@H]1[C@@H](C(=O)NCc2ccncc2)[C@@H]2C=C[C@@H]1O2`, for which the activity, negative = inhibition was -12.4% [at 11.4 µM] (inactive).

In the case of `[N-]=[N+]=Nc1ccc(C(=O)CSC[C@@H](NC(=O)CC[C@@H](N)C(=O)O)C(=O)NCC(=O)O)cc1`, the AC50 result is “inactive”.

Turning to `O=C(N/N=C/c1cccnc1)c1ccc([N+](=O)[O-])cc1`, the AC50 entry is “inactive”.

Regarding `CCOC(=O)C1=C[C@@]2(CC)CCCN3CCc4c(n1c1ccccc41)[C@H]32`, the AC50 entry was “inactive”.

Regarding `O=C(CSc1nnc(SCc2cccc3ccccc23)s1)c1ccc2c(c1)OCO2`, the AC50 was 4.47 µM (active).

Take `CCC/C=C(\CCC)C(NC(=O)c1ccc(-c2ccccc2)cc1)c1ccc(C(=O)OC)cc1` (configuration not stated): the AC50 result is “inactive”.

As to `CC(C)(C)NC[C@H](O)COc1cccc2[nH]c(=O)[nH]c12`, the AC50 entry was “inactive”.

Regarding `CCOC(=O)c1c(NC(=S)Nc2ccccc2)sc2c1CCN(CCc1ccccc1)C2`, the AC50 was 0.282 µM (active).

As to `NC1=NC2(CCCCCC2)n2c(nc3ccccc32)N1`, the AC50 result is “inactive”.

For `Cc1ccc(-c2nc3ncccn3c2NC(=O)C2CC2)cc1`, the AC50 result is “inactive”.

On to `CCC1(c2ccccc2)C(=O)NCNC1=O`, for which the AC50 entry was “inactive”.

Turning to `CCn1ncc(/C=C/C(=O)NCc2cn(C)nc2C)c1C`, the AC50 entry is “inactive”.

Turning to `COC(=O)C/C=C1\c2ccccc2[C@H](OC)[C@H]1C`, the activity, negative = inhibition is 15.8% [at 11.4 µM] (inactive).

In the case of `COc1ccc([C@@H](C)c2cc3c(cc2O)OCO3)cc1`, the concentration at half-maximal activity (AC50) was 1.58 µM (active).

On to `CN1CCC2(CC1)CCN(C(=O)c1ccncc1)CC2`, for which the AC50 entry is “inactive”.

In the case of `O=C(Nc1ccccc1)N1CCC2(CC1)CCN(C(=O)c1csnn1)CC2`, the AC50 entry was “inactive”.

For `CCOc1ccc(NC(=S)N(Cc2ccc(Cl)cc2)Cc2ccco2)cc1`, the AC50 was 10 µM (active).

Take `c1cncc(CNc2ccnc(-c3ccc4c(c3)OCO4)n2)c1`: the activity, negative = inhibition was -9.36% [at 2.29 µM] (inactive).

For `O=c1cc(N2CCCCC2)c(-c2ccccc2)nn1Cc1ccccc1Cl`, the half-maximal activity concentration (AC50) was 20 µM (active).

With `C/C(=N/O)[C@@H]1C[C@H](CC(=O)O)C1(C)C`, the activity, negative = inhibition is -6.68% [at 11.4 µM] (inactive).

Take `CCOc1ccc(CCNC(=O)CCCN2C(=O)c3ccccc3C2=O)cc1OCC`: the half-maximal activity concentration (AC50) was 15.8 µM (active).

Turning to `O=C(O)[C@@H](Cc1c[nH]c2ccccc12)C(=O)NO`, the activity, negative = inhibition was -10.3% [at 11.4 µM] (inactive).

Turning to `Cc1cccc(NC(=O)CCS(=O)(=O)c2cccc3nsnc23)c1C`, the AC50 was 15.8 µM (active).

In the case of `CCNC(=S)NNC(=O)Cc1ccccc1`, the AC50 result was “inactive”.

For the compound `O=S(=O)(c1ccccc1)N1CCC2(CCCN(c3ncccn3)C2)CC1`, the AC50 is 1 µM (active).

Consider `COc1ccc(NC(=O)N2CCCC3(CCN(C(=O)c4cccn4C)CC3)C2)cc1`, for which the AC50 result is “inactive”.

For `CCS(=O)(=O)N1CCC(C(=O)NCC2CCCO2)CC1` (configuration not stated), the AC50 result was “inactive”.

As to `CC(=O)OC[C@@H]1O[C@H](CCO/N=C(\C)CCN2CCCc3nc(C)c(C)cc32)C=C[C@@H]1OC(C)=O`, the activity, negative = inhibition is -1.93% [at 11.4 µM] (inactive).

`CCCOc1ccc(C(=O)NC(=S)Nc2nc3ccc(C)cc3s2)cc1`: the AC50 result is “inactive”.

For `CO[C@H]1COC(=O)[C@H](C)NC(=O)C/C=C\[C@@H](C)[C@H](OC)COC(=O)[C@@H](OCc2ccccc2)/C=C\[C@@H]1C`, the activity, negative = inhibition is -13.3% [at 11.4 µM] (inactive).

As to `O=C(NNC(=O)c1ccncc1)c1ccncc1`, the activity, negative = inhibition was 0.511% [at 11.4 µM] (inactive).

For `O=C(Cc1cccc2ccccc12)N/N=C/c1ccc(Sc2nc3ccccc3s2)o1`, the AC50 was 0.282 µM (active).

`CCOC(=O)CSc1cc(=O)n(C)c2cc(Cl)ccc12`: the AC50 is 14.1 µM (active).

As for `O=c1/c(=C\c2ccc(O)cc2)sc2n1C(c1ccccc1)C(c1ccccc1)=NN=2` (configuration not stated), the AC50 is 3.55 µM (active).

As for `COc1cccc(NC(=O)c2cc(-c3cccnc3)nc3c(Cl)cccc23)c1`, the half-maximal activity concentration (AC50) is 0.794 µM (active).

Values taken from PubChem BioAssay AID1851 (National Center for Advancing Translational Sciences (NCATS), 2009).
